Only some compounds are listed: those with a hit (about 3.5% of all), similar ones and a draw of the others.
KCNK9 inh – inhibitors of human KCNK9 two-pore domain potassium channel; Q9NPC2; HEK293 KCNK9, FluxOR thallium flux fluorescence; active compounds read low; B-score at 10 µM; 310,000 tested, 1.2% active; AID 488922;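 active = ratio B-score over 3 SD below the library mean, with starting fluorescence within 5 SD of its mean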;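 note: negative B-score means less thallium flux so channel inhibition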
TMEM16A act – mouse TMEM16A channel activation, primary screen. 340,000 tested, 0.3% active. B-score at 10 µM. HEK293 TMEM16A/YFP-H148Q/I152L, iodide quench fluorescence; active compounds read low. Q8BHY3;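 active = fluorescence-ratio B-score plate-corrected deviation score at least 3 library SD below zero, with starting fluorescence score within 5 deviations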;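 note: channel opened by trigger with iodide after compound preincubation; score built on the fluorescence ratio of max minus min over baseline; more negative score means more quench and so TMEM16A activation or potentiation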
KCNK3 block – human KCNK3 channel inhibition, primary screen; O14649; CHO-KCNK3 thallium flux, FluxOR fluorescence; active compounds read low; B-score at 10 µM; 340,000 tested, 0.84% active;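 active = B-score under library mean minus 4 SD, starting fluorescence ratio at most library mean plus 5 SD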;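 note: more negative B-score means stronger inhibition of thallium flux through KCNK3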
Target sequence (O14649 whole entry, looked up): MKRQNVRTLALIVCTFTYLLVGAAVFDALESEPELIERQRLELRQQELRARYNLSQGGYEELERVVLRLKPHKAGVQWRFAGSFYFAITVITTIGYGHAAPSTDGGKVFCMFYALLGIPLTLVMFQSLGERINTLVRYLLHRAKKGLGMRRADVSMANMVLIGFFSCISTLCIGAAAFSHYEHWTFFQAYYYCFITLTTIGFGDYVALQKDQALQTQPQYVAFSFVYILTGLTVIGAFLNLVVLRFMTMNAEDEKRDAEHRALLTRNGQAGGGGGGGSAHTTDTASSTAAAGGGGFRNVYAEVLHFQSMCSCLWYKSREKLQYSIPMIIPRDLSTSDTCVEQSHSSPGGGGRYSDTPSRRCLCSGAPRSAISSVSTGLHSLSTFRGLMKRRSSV
Kir21 inh – inhibitors of mouse Kir2.1 inward-rectifier potassium channel; P35561; HEK293-Kir2.1, FluxOR thallium flux fluorescence; active compounds read low; B-score at 10 µM; 310,000 tested, 0.85% active; AID 1672;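 active = fluorescence ratio B-score at or below minus 3 SD of library scores, with starting-brightness B-score within 2 SD, cut at about -4.2 in these data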;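 note: channel flux triggered by added potassium and thallium sulfate stimulus; B-score of peak minus minimum fluorescence over baseline after thallium stimulus; more negative B-score means stronger Kir2.1 block with less thallium influx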
ANO1 block – mouse TMEM16A channel inhibition, primary screen | Q8BHY3 | HEK293 TMEM16A/YFP iodide influx fluorescence, ionomycin | normalized B-score (activity score, 25-100; higher = stronger inhibition) at 10 µM | 310,000 tested, 1.2% active | AID 588511;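 active = ratio plate-corrected score three or more library SD toward inhibition, starting fluorescence score within five deviations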;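 note: score derived from kinetic fluorescence span divided by baseline fluorescence per well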
KCNK9 inh conf – confirmation of human KCNK9 potassium channel inhibitors; shares compounds with KCNK9 inh; HEK293 KCNK9 cells, FluxOR thallium flux fluorescence; inhibition, % at 10 µM; 4,900 tested, 43% active; AID 492992;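 active = thallium signal inhibited by more than 5 SD of the compound-free buffer control wells, on both duplicate plates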;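 note: 0% = assay buffer control wells without compound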
Kir2-1 spec – mouse Kir2.1 off-target activity of KCNK9 modulators. shares compounds with KCNK9 inh. Kir2.1 cells, FluxOR thallium flux fluorescence. inhibition, % at 10 µM. 4,900 tested, 4% active;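 active = thallium signal drop more than 5 SD beyond the mean of the no-compound control wells, seen in both duplicate plates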;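 note: signal is fluorescence rise after thallium addition divided by baseline fluorescence; plate controls were assay buffer only for no effect and full block by chlorpromazine control for full effect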
HEK293 Tl ctr – second counter-screen for KCNK9 modulators: effect in non-induced cells | shares compounds with KCNK9 inh | non-induced KCNK9-HEK293, FluxOR thallium flux | inhibition, % at 10 µM | 4,900 tested, 40% active | AID 492997;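 active = thallium signal drop beyond 5 SD of the untreated control mean, on both duplicate plates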;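 note: plate controls were buffer only IC0 wells for no effect and SID17386958 at its maximal inhibitory level for full effect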
Active calls of the source: *; i = inactive; x = no result given.

SMILES | KCNK9 inh | TMEM16A act | KCNK3 block | Kir21 inh | ANO1 block | KCNK9 inh conf | Kir2-1 spec | HEK293 Tl ctr
COC(=O)C1=C(C)OC(N)=C(C#N)C1c1c(C)nn(-c2ccccc2)c1Cl (configuration not stated) | -13* | i | i | 0.03 | i | 37%* | i | i
COc1cccc(-c2nn(C)c3sc(C(=O)NCc4ccc(C)o4)cc23)c1 | -14* | i | i | -1.7 | i | 48%* | i | 30%*
CCOc1cc2[nH]c(=S)n(Cc3ccc(C(=O)NCCN(CC)CC)cc3)c(=O)c2cc1OCC | i | i | i | -0.91 | i | x | x | x
CN(C)CC/C=C1/c2ccc(F)cc2Sc2ccc(Cl)cc21 | i | i | i | -6.9* | i | i | 50%* | i
O=C(CSc1nc2ccccc2c(=O)n1-c1ccccc1)N1CCCc2ccccc21 | i | i | i | 1 | i | i | i | i
Cc1ccc(S(=O)(=O)N2CCN(c3ccnc4cc(Cl)ccc34)CC2)cc1C | i | i | i | 1.9 | i | x | x | x
Cc1ccc(S(=O)(=O)n2nc(OC(=O)c3c(-c4ccccc4Cl)noc3C)cc2N)cc1 | i | i | i | 1.1 | i | x | x | x
COc1ccc(C2=NOC(Cn3nc(-c4ccccc4)cc3C(=O)NCc3ccccc3OC)C2)cc1 (configuration not stated) | x | i | i | x | x | x | x | x
COc1cccc(OCCNc2cc(Cl)ccc2[N+](=O)[O-])c1 | -12* | i | i | -0.64 | i | 54%* | i | 34%*
COCCNC(=S)N(CCc1c(C)[nH]c2ccc(F)cc12)Cc1cccs1 | i | i | i | -1.6 | i | x | x | x
CCC1(C)Cc2c(sc3[nH]c(=S)[nH]c(=S)c23)CO1 (configuration not stated) | i | i | i | 1.7 | i | x | x | x
Cc1onc(-c2ccccc2)c1C(=O)NCCCc1ccccc1 | x | i | i | x | x | x | x | x
COc1ccc(S(=O)(=O)N2CCOc3ccccc32)cc1 | i | i | i | -0.75 | i | x | x | x
O=C(CN1C(=O)NC2(CCCCC2)C1=O)N1CCN(S(=O)(=O)/C=C/c2ccccc2)CC1 | i | i | i | -0.16 | i | x | x | x
COC(=O)c1sc(NC(=O)C2c3ccccc3Oc3ccccc32)c(C(=O)OC)c1C | i | i | i | 0.28 | i | x | x | x
COc1ccccc1N1CCN(S(=O)(=O)CCNC(=O)C23CC4CC(CC(C4)C2)C3)CC1 | i | i | i | -0.13 | i | x | x | x
CCCOc1ccc(CSc2nnc(CCC)n2N)cc1 | i | i | i | -0.06 | i | x | x | x
COc1ccc(-c2noc3c2-c2nc(C4CCCCC4)sc2CC3)cc1 | i | i | i | -1.8 | i | i | i | 24%*
O=C(CNC(=O)C12CC3CC(CC(C3)C1)C2)Nc1ncccc1O | x | i | i | x | x | x | x | x
CN(C)CC/C=C1\c2ccc(F)cc2Sc2cc(F)c(Cl)cc21 | i | i | i | -3.5 | i | i | 45%* | i
COc1ccc(OC)c(C2SCCN2S(=O)(=O)c2cccc(C(F)(F)F)c2)c1 (configuration not stated) | -15* | i | i | -0.25 | i | i | i | 60%*
COc1ccccc1N1CCN(C2CCCN(S(=O)(=O)c3ccc(C)cc3)C2)CC1 (configuration not stated) | i | i | i | 1 | i | x | x | x
C[C@]12c3[nH]c4ccc(Cl)cc4c3CCN1C(=O)[C@@H](CC(=O)NCc1ccco1)C[C@@H]2C(=O)N1CCCCC1 | x | x | i | x | x | x | x | x
O=C(Nc1ccc(F)cc1)c1nc(S(=O)(=O)Cc2ccccc2)ncc1Cl | -9* | i | i | -1.2 | i | 47%* | i | i
Cc1cccc(N(CC(=O)NC2CC3CCC2C3)S(=O)(=O)c2ccccc2)c1 (configuration not stated) | i | i | i | -0.33 | i | i | i | i
SMILES | KCNK9 inh | TMEM16A act | KCNK3 block | Kir21 inh | ANO1 block | KCNK9 inh conf | Kir2-1 spec | HEK293 Tl ctr
CS(=O)(=O)N(Cc1ccc(Cl)cc1)c1ccc(C(=O)NCc2ccccn2)cc1 | i | i | i | -0.43 | i | x | x | x
COc1cc(C(C)=O)ccc1Oc1ccc(S(=O)(=O)N2CCOCC2)cn1 | x | i | i | x | x | x | x | x
Fc1ccccc1C1CCN(Cc2nc(COc3ccccc3)no2)C1 (configuration not stated) | i | i | i | 0.05 | i | i | i | i
O=C1Nc2ccc(C(F)(F)F)cc2N2CCCC12 (configuration not stated) | i | x | x | 0.84 | i | x | x | x
O=C1C2C3C=CC(CC3)C2C(=O)N1c1ccccc1[N+](=O)[O-] (configuration not stated) | i | i | i | 0.31 | i | x | x | x
Clc1ccc(Cn2nc(-c3ccccc3)nc2-c2ccccc2)cc1 | -12* | i | i | -0.51 | i | 58%* | i | 54%*
Cc1noc(/C=C/c2cccs2)c1S(=O)(=O)N1CCC(C(=O)NCCCN2CCC(C)CC2)CC1 | i | i | i | -0.72 | i | x | x | x
COc1ccc(C(CNC(=O)c2ccco2)N2CCCC2)cc1 (configuration not stated) | x | i | i | x | x | x | x | x
O=C(Cc1ccc(F)cc1)Nc1ccc(S(=O)(=O)N2CCCCC2)cc1 | i | i | i | 0 | i | x | x | x
C=CCNc1oc(-c2cccs2)nc1S(=O)(=O)c1ccccc1 | i | i | i | -1.4 | i | x | x | x
COc1ccc(CC(=O)Nc2nc(-c3ccc(F)c(F)c3)cs2)cc1 | i | i | i | -0.12 | i | x | x | x
COc1ccccc1CCC(=O)OCC(=O)NC1CCCC1 | i | i | i | -1.2 | i | x | x | x
CCN(CC)C(=O)CSc1nnc([C@@H](N)C(C)C)o1 | i | i | i | 0.51 | i | x | x | x
Cc1ccccc1-c1ocnc1C(=O)Nc1ccccc1NC(=O)c1ccccn1 | -8.7* | i | i | -1.4 | i | 38%* | i | i
Cc1ccc(S(=O)(=O)N2CCC(=O)N(CCO)CC2)cc1 | i | i | i | 0.45 | i | x | x | x
COC(=O)c1sc(S(=O)(=O)NC(C)C(=O)O)c(C(=O)OC)c1C (configuration not stated) | i | i | i | -0.68 | i | x | x | x
CCOc1ccccc1N1CCN(CC(O)COC2CCCc3ccccc32)CC1 (configuration not stated) | i | i | i | -1.5 | i | x | x | x

Bioassay records from PubChem BioAssay.
